Columns and labels:
Conditions in all cases: concentration: 1 μM, replicates: in singlicate; n = 1
[1] = system: RIPK4
[2] = system: RIPK5
[3] = system: ROCK1
[4] = system: ROCK2
[5] = system: ROS1
[6] = system: RPS6KA4(Kin.Dom.1-N-terminal)
[7] = system: RPS6KA4(Kin.Dom.2-C-terminal)
[8] = system: RPS6KA5(Kin.Dom.1-N-terminal)
[9] = system: RPS6KA5(Kin.Dom.2-C-terminal)
[10] = system: T1, RSK1(Kin.Dom.1-N-terminal)
T1 construct: gene RPS6KA1

[11] = system: T2, RSK1(Kin.Dom.2-C-terminal)
T2 construct: gene RPS6KA1

[12] = system: T3, RSK2(Kin.Dom.1-N-terminal)
T3 construct: gene RPS6KA3

[13] = system: T4, RSK2(Kin.Dom.2-C-terminal)
T4 construct: gene RPS6KA3

[14] = system: T5, RSK3(Kin.Dom.1-N-terminal)
T5 construct: gene RPS6KA2

[15] = system: T6, RSK3(Kin.Dom.2-C-terminal)
T6 construct: gene RPS6KA2

[16] = system: T7, RSK4(Kin.Dom.1-N-terminal)
T7 construct: gene RPS6KA6

[17] = system: T8, RSK4(Kin.Dom.2-C-terminal)
T8 construct: gene RPS6KA6

[18] = system: S6K1
[19] = system: SBK1
[20] = system: SGK2
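Also: KINOMEscan kinase panel screen.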

Row | SMILES | %Inh [1] | %Inh [2] | %Inh [3] | %Inh [4] | %Inh [5] | %Inh [6] | %Inh [7] | %Inh [8] | %Inh [9] | %Inh [10] | %Inh [11] | %Inh [12] | %Inh [13] | %Inh [14] | %Inh [15] | %Inh [16] | %Inh [17] | %Inh [18] | %Inh [19] | %Inh [20]
1 | CNc1nc(-c2ccc3c(N)n[nH]c3c2)cc(N2C[C@@H](C(=O)NC3CCCCC3)OC[C@H]2C)n1 [GSK2375584] | 11% | 1% | 23% | 26% | 19% | 16% | 0% | 25% | 24% | 11% | 19% | 0% | 14% | 9% | 6% | 0% | 20% | 10% | 0% | 0%
2 | Fc1ccc(-c2nn3cccc(F)c3c2-c2ccncc2)cc1 [GW475620] | 0% | 50% | 22% | 0% | 0% | 38% | 0% | 33% | 0% | 0% | 24% | 9% | 33% | 7% | 0% | 16% | 78% | 5% | 12% | 11%
3 | COc1ccc(CSc2nnc(-c3ccc4nccn4c3)o2)cc1C(F)(F)F | 0% | 0% | 14% | 0% | 3% | 11% | 21% | 22% | 1% | 18% | 44% | 12% | 10% | 8% | 6% | 30% | 0% | 0% | 0% | 4%
4 | O=C(Nc1n[nH]c2cc(-c3ccsc3)ccc12)C1CC1 [SB-732932] | 35% | 8% | 7% | 0% | 0% | 12% | 17% | 0% | 13% | 26% | 19% | 27% | 0% | 71% | 16% | 29% | 24% | 13% | 44% | 4%
5 | CCn1c(-c2c(N)noc2C)nc2cnccc21 [SB-737856] | 25% | 0% | 0% | 0% | 0% | 12% | 0% | 6% | 23% | 28% | 0% | 16% | 8% | 15% | 0% | 0% | 22% | 0% | 15% | 0%
6 | COc1ccc(Nc2nccc(N3CCC(NC(=O)C(C)c4ccc(Cl)cc4)C3)n2)cc1 (centres unmarked) [GSK1379735] | 4% | 12% | 11% | 4% | 17% | 5% | 0% | 21% | 0% | 31% | 0% | 5% | 7% | 14% | 0% | 0% | 7% | 2% | 0% | 11%
7 | O=C1NC(=O)C(c2ccc(Cl)cc2)=C1Nc1cccc(Cl)c1 [SB-317651] | 46% | 0% | 7% | 0% | 0% | 86% | 0% | 1% | 0% | 12% | 0% | 23% | 0% | 18% | 23% | 0% | 13% | 36% | 0% | 6%
8 | CNc1nc(-c2ccc3c(N)n[nH]c3c2)cc(N2C[C@@H](C(=O)Nc3ccccc3)CC[C@H]2C)n1 [GSK2298859] | 0% | 0% |  | 61% | 36% | 22% | 0% | 29% | 50% | 0% | 0% | 0% | 0% | 7% | 3% | 0% | 23% | 0% | 4% | 0%
9 | Cn1cncc1C(=O)NC1CCN(c2ccnc(Nc3ccc(F)cc3)n2)C1 (centres unmarked) [GSK1379717] | 33% | 20% | 0% | 19% | 0% | 0% | 0% | 0% | 0% | 16% | 12% | 5% | 0% | 0% | 12% | 0% | 15% | 7% | 16% | 7%
10 | Cc1ccc(NC(=O)Nc2ccc(Cl)cc2)cc1-c1ccc(C(=O)Nc2ccncc2)cc1 [GSK1398472] | 28% | 6% | 4% | 0% | 0% | 7% | 0% | 17% | 0% | 27% | 0% | 2% | 6% | 15% | 0% | 0% | 20% | 8% | 19% | 8%
11 | Cc1ccc(NC(=O)Nc2ccccc2)cc1-c1ccc(C(=O)Nc2ccncc2)cc1 [GSK1398471] | 1% | 0% | 0% | 0% | 0% | 3% | 0% | 13% | 0% | 15% | 10% | 0% | 1% | 3% | 7% | 0% | 6% | 0% | 5% | 0%
12 | CCCCc1nn2ncccc2c1-c1ccnc(NC2CC2)n1 [GW684374] | 7% | 5% | 0% | 0% | 8% | 0% | 0% | 0% | 11% | 7% | 28% | 26% | 0% | 0% | 0% | 0% | 32% | 0% | 0% | 0%
13 | O=c1cc(N2CCOCC2)nc2n(Cc3ccccc3F)ccn12 [GSK2297428] | 0% | 0% | 0% | 0% | 47% | 5% | 0% | 8% | 0% | 5% | 0% | 0% | 0% | 3% | 0% | 0% | 0% | 0% | 0% | 0%
14 | COC(=O)C(Cc1ccccc1)NC(=O)NC1CCN(c2ccnc(Nc3ccc(F)cc3)n2)C1 (centres unmarked) [GSK1379714] | 0% | 15% | 9% | 20% | 24% | 14% | 0% | 1% | 18% | 6% | 0% | 0% | 19% | 5% | 10% | 1% | 9% | 2% | 13% | 0%
15 | COc1ccc(CSc2nnc(-c3ccc4c(c3)CCO4)o2)cc1 | 0% | 0% | 0% | 0% | 0% | 0% | 0% | 0% | 1% | 0% | 0% | 0% | 3% | 0% | 5% | 0% | 17% | 0% | 0% | 0%
